This is part of a sample that, as a whole, favours compounds with a hit. Of some 83,000 tested, about 20% had one in any assay.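 Note: values are percent growth. 100 is the growth of untreated cells, values between 100 and 0 indicate rising inhibition; between -100 and 0 indicates cell death.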 Values without a mark were called inactive. Active and inactive are the calls of the source. Rule for the calls: active = growth percent below 10; inactive = the rest.
The molecules below were run on MDA-MB-468 breast (assay: NCI-60 one-dose screen, 48 h (100 = growth as untreated, 0 = no growth, -100 = all killed)). Settings: 10 µM unless noted.

Row | SMILES | growth
1 | Cc1cc(O)c2c(c1)C(=O)C(c1c(C)cc3c(c1O)C(=O)C=CC3=O)=CC2=O | 53.2%
2 | COc1cccc(C=Nc2cc(C(C)C)c(O)cc2C)c1O | 95%
3 | COc1ccc(C2=CN3CC=CCC3CC2=O)cc1 (stereo not given) | 107%
4 | CCOC(=O)CC1C(COC(=O)NC)OC(n2cnc3c(NC(=O)Nc4ccccc4)ncnc32)C1O[Si](C)(C)C(C)(C)C (stereo not given) | 61.9%
5 | CC(=O)Nc1c(Br)cc2c(c1Br)Cc1cc(Br)ccc1-2 | -35.2% (active)
6 | Nc1cccc(Nc2cc(S(=O)(=O)O)c(N)c3c2C(=O)c2ccccc2C3=O)c1 | 112%
7 | COc1nc(N)nc2c1ncn2C1OC(CO)CC1O (stereo not given) | 98.5%
8 | COC(=O)/C=C1\S/C(=N\NC(=O)c2cc3ccc2/C=C\c2ccc(cc2)/C=C\3)N(Cc2ccccc2)C1=O | 21.1%
9 | O=C(CCn1cnc2c(cc(-c3ccccc3)n2-c2ccccc2)c1=O)Nc1ccc(F)cc1 | 78%
10 | c1ccc(-c2n(Cc3ccc4ccccc4c3)cc[n+]2Cc2ccc3ccccc3c2)cc1 | -65.5% (active)
11 | CCC1C(=O)COC1=O (stereo not given) | 103%
12 | CC1Cc2c(Cl)ncnc2N(C)c2ccc(O)cc21 (stereo not given) | -6.93% (active)
13 | CN(C)C(=O)Nc1nc2cc(Cl)c(Cl)cc2[nH]1 | -13.4% (active)
14 | O=C(O)c1cccc2c1C(=O)N(c1ccc3c(c1)Cc1ccccc1-3)C2=O | 107%
15 | COc1cc(Cn2cc3c(c2)-c2onc(CN4CCOCC4)c2CC3)cc(OC)c1OC | 81.5%
